# Laboratory results: PubChem BioAssay (NCATS)
# Inconclusive results are not listed. The source made the active and inactive calls. Calls come from the whole dose curve; as a rule, active = well fitted inhibition curve with a large enough effect; inconclusive = small, poorly fitted or top-dose-only effect; inactive = no such curve, though single readings can be large or run the other way.
# Target: Retinal dehydrogenase 2 (Homo sapiens) (UniProt O94788)
# Assay: qHTS for Inhibitors of the Aldehyde Dehydrogenase Family (ALDH1A2) Confirmation screens (AID 2061314); note: nearly all actives have a fitted effect of over 65% in size
# Settings: ALDH1A2 enzyme inhibition qHTS confirmation; series mostly up to 45.9 µM; activity, negative = inhibition: at the top concentration
# % is set by controls: 0 for no effect and ±100 for the full control effect; potency is the fitted concentration of half-maximal effect.
SMILES,outcome,"activity, negative = inhibition",Potency
COc1ccc(C2=Nn3c(nnc3-c3ccc(OC)cc3)SC2)cc1,inactive; activator,–,–
COc1ccc(C2=Nn3c(nnc3-c3cccc(OC)c3OC)SC2)c(OC)c1,–,57.2% (inactive),–
O=C(Nc1nc(-c2ccccc2)cs1)c1ccncc1NS(=O)(=O)c1ccc2ccccc2c1,–,–,7.12 µM (active)
Cc1ccc(N[S+](=O)([O-])c2cc3c(cc2Cl)NC(=O)CO3)cc1Br,–,–,14.2 µM (active)
COc1ccc(C2=Nn3c(nnc3-c3cc(OC)ccc3OC)SC2)cc1,–,-10.6% (inactive),–
CN1CCN(c2ccc(Nc3nn4c(=O)c5ccccc5nc4s3)cc2)CC1,–,–,14.2 µM (active)
N#Cc1c(-c2ccc(Br)cc2)no[n+]1[O-],–,–,7.12 µM (active)
O=C(NCCCCc1ccccc1)C1CCN(c2nc(-c3ccc(Br)cc3)cs2)CC1,inactive,–,–
O=C([C@H](Cc1ccc(O[S+](=O)([O-])c2cccnc2)cc1)N[S+](=O)([O-])c1ccccn1)N1CCN(c2ccccc2)CC1,–,–,7.98 µM (active)
Cc1cc(-c2nnc3n2CCCC3)c(C)n1-c1ccccc1,–,-12.9% (inactive),–
